Inconclusive results are not listed. Calls of active or inactive are those of the source. The call rests on the fitted dose curve; in most records, active means well fitted inhibition curve with a large enough effect; inconclusive means small, poorly fitted or top-dose-only effect; inactive means no such curve, though single readings can be large or run the other way.
What follows are compounds tested against N-terminal Xaa-Pro-Lys N-methyltransferase 1 (Homo sapiens) (UniProt Q9BV86) (assay: qHTS Assay for Inhibitors of N-terminal methyltransferase 1 (NTMT1): ThioGlo3 Assay Confirmatory Screen, Round 1.). Conditions: NTMT1 SAHH-coupled ThioGlo3 fluorescence, 30 min; series mostly up to 56.8 µM; activity change, negative = inhibition: at the top concentration.
N-terminal Xaa-Pro-Lys N-methyltransferase 1 (Homo sapiens), sequence (Q9BV86 whole entry, looked up): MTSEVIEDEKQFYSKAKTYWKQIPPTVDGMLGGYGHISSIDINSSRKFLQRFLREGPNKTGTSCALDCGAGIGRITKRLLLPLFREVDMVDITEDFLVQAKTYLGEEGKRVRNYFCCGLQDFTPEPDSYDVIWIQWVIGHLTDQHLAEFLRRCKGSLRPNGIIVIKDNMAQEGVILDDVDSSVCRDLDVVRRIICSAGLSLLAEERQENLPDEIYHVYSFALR
Procedure, shortened: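 Human NTMT1 at 125 nM was preincubated 1 min at room temperature with compounds at various concentrations or 1 uM RCC1-6 control. Substrate mix (100 uM SAM, 10 uM SAHH, 15 uM ThioGlo3) was added, and fluorescence (Ex 340/Em 450 nm) was read at start and after 30 min, normalized to background.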
For `COc1cc2c(NC3CCN(C4CCCCC4)CC3)nc(N3CCCCC3)nc2cc1OCCOCCN(C)C`, the Potency was 24.1 µM (active). For `Nc1ncnc2c1[nH]c(=O)n2C1OC(CO)C(O)C1O` (stereo not given), the “activity change, negative = inhibition” value was -23.3% (inactive). For `CNc1nc2c(N)ncnc2n1[C@@H]1O[C@@H]2COP(=O)(O)O[C@H]2[C@H]1O`, the “activity change, negative = inhibition” value was -22.3% (inactive). In the case of `CNc1nc(N2CCCN(C)CC2)nc2cc(OC)c(OC)cc12`, the Potency is reported as 27.1 µM (active). For `COc1cc2c(NC3CCN(C4CCCCC4)CC3)nc(N3CCCN(C)CC3)nc2cc1OCCCN1CCCCC1`, the Potency was 24.1 µM (active). For `COc1cc2c(NC3CCN(C4CCCCC4)CC3)nc(N3CCCCCC3)nc2cc1OCCOCCN(C)C`, the Potency was 24.1 µM (active). With `C[C@H](Cc1ccccc1)Nc1ncnc2c1ncn2[C@@H]1O[C@H](CO)[C@@H](O)[C@H]1O` the “activity change, negative = inhibition” value was 10.9% (inactive). With `COc1cc2nc(N3CCN(C)CC3)nc(NC3CCCCC3)c2cc1OC` the Potency was 27.1 µM (active). In the case of `CNc1nc(N2CCN(C)CC2)nc2cc(OC)c(OC)cc12`, the Potency is reported as 24.1 µM (active). `COc1cc2nc(NC3CCN(C)CC3)nc(N3CCCN(C)CC3)c2cc1OC` was tested, and the Potency was 24.1 µM (active). For `COc1cc2nc(N3CCCCC3)nc(NC(C)C)c2cc1OC`, the Potency was 24.1 µM (active). For `OC[C@H]1O[C@@H](n2cnc3c(NC4CCCC4)ncnc32)[C@H](O)C1O` (stereo not given in full), the “activity change, negative = inhibition” value was -31.9% (inactive). With `COc1cc2nc(N3CCN(C)CC3)nc(NC3CC3)c2cc1OC` the Potency was 27.1 µM (active). In the case of `COc1cc2c(NC3CCN(C)CC3)nc(N3CCCN(C)CC3)nc2cc1OCc1ccccc1`, the Potency is reported as 19.2 µM (active). `COc1cc2c(NC3CCN(C)CC3)nc(N3CCCN(C)CC3)nc2cc1OCCCN1CCCCC1` was tested, and the Potency was 24.1 µM (active).
Further: nearly all actives have a fitted effect of over 80% in size.
Potency means the concentration at half of the fitted maximal effect.
Wherever activity change, negative = inhibition is given: 0% is about no effect.
